Test results: PubChem BioAssay AID1645886 (National Center for Advancing Translational Sciences (NCATS), 2021)
“And” between values parts separate entries of the source, which are not always exact repeats. Equal entries are not always repeated. Hit rate of the full screen: of about 16,000 compounds, about 260 (1.6%) were called active. Entries that show only a call come without a potency. Inconclusive results (about 14%) are left out. This is one part of a sample in which actives are shown more often than they occur. The call rests on the fitted dose curve; in most records, active means well fitted inhibition curve with a large enough effect; inconclusive means small, poorly fitted or top-dose-only effect; inactive means no such curve, though single readings can be large or run the other way. A structure can be active in one record and inactive in another. *1 amine or outer side, *2 acyl side, *3 side chain or, on linkers, in order; H or OH if unused. Where a SMILES comes first, the peptide text is derived from it. Bridges are numbered along the chain shown (N, C = ends). [ ]: non-standard residue; d: D form. The star is where a group is joined. X12 = NC1=N[C@@H]([C@H](N[*:1])C(=O)[*:2])C[C@H](O)N1; ΔAla(Z-3-ureido) = NC(=O)N/C=C(\N)C(=O)O; β3hOrn = NCCC[C@H](N)CC(=O)*; Dap = NC[C@H](N)C(=O)O

Target: Rap guanine nucleotide exchange factor 4 (Homo sapiens) (UniProt Q8WZA2)
Test: Validation qHTS for antagonist of cAMP-regulated guanine nucleotide exchange factor 4 (EPAC2); further: nearly all actives have a fitted effect of over 40% in size
Conditions: EPAC2 Rap1B BODIPY-GDP exchange, fluorescence; series mostly up to 112 µM
Source text: Principle Investigator: Xiaodong Cheng Ph.D. The University of Texas Medical Branch, […], TX MLPCN Grant: NS066510 In multi-cellular eukaryotic organisms, the effects of cAMP are transduced by two ubiquitously-expressed intracellular cAMP receptors, the classic protein kinase A/cAMP-dependent protein kinase (PKA/cAPK) and the more recently discovered exchange protein directly activated by cAMP/cAMP-regulated guanine nucleotide exchange factor (EPAC/cAMP-GEF). Both PKA and EPAC are ubiquitously expressed in all tissues, and an increase in intracellular cAMP levels will lead to the activation of both PKA and EPAC. Therefore, careful dissections of the individual role and relative contribution of EPAC and PKA within the overall cAMP signaling in various model systems are critical for further elucidating the mechanism of cAMP signaling. To date no EPAC-specific antagonists and agonist, as well as isoform-specific agonists have been reported, and developing EPAC-specific pharmacological probes to determine the physiological functions that EPAC play in the overall cAMP-mediated signaling remains a major challenge within the research field. Furthermore, identified regulators of EPAC may lead to new mechanism-based therapeutic strategies specifically targeting the EPAC / cAMP-signaling components as EPAC has been implicated to play important roles in major human pathological conditions such as diabetes, heart disease, and cancer. This qHTS will be used to screen the Molecular Libraries Small Molecule Repository (MLSMR) as a concentration-titration series using the NCGC unique quantitative screening (qHTS) platform to find activators for EPAC1. In addition, this assay will also be used as a counterscreen for the EPAC2 qHTS. This fluorescent based assay is developed and validated for EPAC1 that measures exchange using EPAC effector Rap1 complex with BODIPY-GDP, a GDP analog with a tethered fluorophores. Activators are identified by monitoring the change in fluorescence signal as the exchanged free BODIPY-GDP has a reduced fluorescence compared to Rap1-bound BODIPY-GDP. Increase in signal (activation) is the desired outcome for the EPAC1 agonist while no activity in this assay is desired for the EPAC2 agonist counterscreen. Reference: [1] de Rooij, J., Zwartkruis, F. J., Verheijen, M. H., Cool, R. H., Nijman, S. M., Wittinghofer, A., and Bos, J.L. (1998) Nature 396, 474-477.
Briefly, three uL of reagents (100 nM EPAC2, 250 nM RAP1B-BODIPY-GDP, 50 uM GDP) were dispensed into a 1536-well Greiner black solid-bottom medium binding assay plate. Controls and test compounds (23 nL) were transferred to the plate via a Kalypsys pin tool equipped with a 1536-pin array. The plates were centrifuged at 1,000 rpm for 15 seconds followed by 5 minute incubation at room temperature. The assay plates were read at 5 minute intervals for 30 minutes in the ViewLux plate reader using 480nm excitation and 540nm emission filters. The results were normalized to the agonist positive control of 6.5 mM cAMP.
Potency means the concentration at half of the fitted maximal effect.

Sequence of Rap guanine nucleotide exchange factor 4 (Homo sapiens) (Q8WZA2 whole entry, looked up): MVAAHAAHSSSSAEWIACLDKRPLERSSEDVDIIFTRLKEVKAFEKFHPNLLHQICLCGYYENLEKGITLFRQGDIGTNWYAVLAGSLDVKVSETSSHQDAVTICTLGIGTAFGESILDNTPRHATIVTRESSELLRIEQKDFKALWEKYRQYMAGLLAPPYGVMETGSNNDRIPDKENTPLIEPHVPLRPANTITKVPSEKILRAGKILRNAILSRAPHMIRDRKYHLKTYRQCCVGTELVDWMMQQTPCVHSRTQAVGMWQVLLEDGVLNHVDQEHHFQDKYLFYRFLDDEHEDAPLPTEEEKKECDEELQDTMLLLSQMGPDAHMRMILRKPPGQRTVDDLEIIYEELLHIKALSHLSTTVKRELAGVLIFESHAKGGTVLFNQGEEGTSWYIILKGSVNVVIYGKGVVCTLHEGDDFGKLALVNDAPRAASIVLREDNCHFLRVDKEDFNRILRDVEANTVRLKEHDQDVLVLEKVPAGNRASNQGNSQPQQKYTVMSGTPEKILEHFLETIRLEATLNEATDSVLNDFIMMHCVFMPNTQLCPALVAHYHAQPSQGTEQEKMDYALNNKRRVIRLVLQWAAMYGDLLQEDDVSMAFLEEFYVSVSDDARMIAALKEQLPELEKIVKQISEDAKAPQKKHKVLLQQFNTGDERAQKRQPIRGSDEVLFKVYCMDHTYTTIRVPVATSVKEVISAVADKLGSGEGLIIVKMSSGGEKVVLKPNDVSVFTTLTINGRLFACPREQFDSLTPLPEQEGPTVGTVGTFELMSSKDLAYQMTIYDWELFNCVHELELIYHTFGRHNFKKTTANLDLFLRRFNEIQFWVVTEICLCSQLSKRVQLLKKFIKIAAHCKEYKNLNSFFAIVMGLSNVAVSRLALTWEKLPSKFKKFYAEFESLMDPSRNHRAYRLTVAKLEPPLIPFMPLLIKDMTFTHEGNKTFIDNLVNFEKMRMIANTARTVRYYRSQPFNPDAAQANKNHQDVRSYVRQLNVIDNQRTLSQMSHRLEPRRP

SMILES | Potency | activity, negative = inhibition
Cc1c(O)cc2c(c1C)O[C@](C)(CCC[C@H](C)CCC[C@H](C)CCCC(C)C)CC2 | inactive | 
CN1C(=O)CN2CCc3ccccc3C2c2cc(Cl)ccc21 (centres undefined) | inactive | 
O=C1CCC[C@@H]2C[C@@]3(C[C@@H]4CCN1[C@H]24)Nc1ccccc1NC3=NCc1ccccc1 | inactive | 
C=C1O[C@@](CO)(n2cnc3c(N)ncnc32)[C@H](O)[C@@H]1O | inactive | 
c1ccc2c(Nc3ccncc3)nc(-c3ccoc3)nc2c1 | inactive | 
COc1cccc(Nc2ncc3ncc(=O)n(C4CC4)c3n2)c1 | inactive | 
COc1ncc2nc(-c3ccc(Cl)cc3)c(=O)n(-c3ccccc3)c2n1 | inactive | 
O=C(c1cnccn1)N1CCC[C@@]2(CCN(Cc3ccncc3)C2)C1 | inactive | 
Cc1ccc(CN2CCCOCCS2(=O)=O)cc1 | inactive | 
CN(C)C(=O)c1ccc(-c2cncnc2NC2CCNCC2)cc1 | inactive | 
COc1ccc2[nH]cc(CCNc3ncnc4ccc(-c5ccccc5CN(C)C)cc34)c2c1 | inactive | 
Cc1cnc(-n2ncc(C(=O)N3CCN(C(C)C)CC3)c2-c2ccco2)nc1-c1ccc(F)cc1 | inactive | 
O=C(c1cccc(Cn2cccn2)c1)N1CCOc2c(cc(-c3csc4ccccc34)cc2OC2CCOC2)C1 (centres undefined) | inactive | 
c1ccc(CNc2ncncc2-c2cccnc2)cc1 | inactive | 
Cc1c(S(=O)(=O)O)oc2c1C(=O)C(=O)c1c-2ccc2c1CCCC2(C)C | 44.7 µM (active) | 
O=C1c2c(O)cccc2[C@@H]([C@@H]2O[C@H](CO)[C@@H](O)[C@H](O)[C@H]2O)c2cc(CO)cc(O)c21 | inactive | 
CCC1(C2CCN(C(=O)c3cccc(F)c3F)CC2)NC(=O)N(CCc2scnc2C)C1=O (centres undefined) | inactive | 
CC(N)(C(=O)O)c1ccc(-c2nn[nH]n2)cc1 (centres undefined) | inactive | 
CCCCCCc1ccc(O)cc1O | 39.8 µM (active) | 
CCc1noc(C)c1C(=O)NCCN1Cc2cc(OC)ccc2OC(CC)C1 (centres undefined) | inactive | 
Cn1cccc1C(=O)N1CCC[C@@]2(CCN(Cc3nccs3)C2)C1 | inactive | 
C/C(Nc1ccc2oc(=O)ccc2c1)=C1/C(=O)CC2[C@@H]1C2(C)C (some centres undefined) | inactive | 
O=C1c2ccccc2C(=O)C1c1ccccc1 | inactive | 
COCCn1c(=O)c(CCc2ccccc2)nc2cncnc21 | inactive | 
COc1cc(-c2cccnc2)cc2c1OCCN(C(=O)Cc1csc(C)n1)C2 | inactive | 

SMILES | Potency | activity, negative = inhibition
Cn1nccc1C(=O)NCC1CCC2(CCN(Cc3c(O)ccc4ccccc34)CC2)O1 (centres undefined) | inactive | 
Cc1cccc(CNC(=O)c2cnn(-c3nccc(-c4ccccc4F)n3)c2C2CC2)n1 | inactive | 
c1ccc2cc(C3=NCCN3)ccc2c1 | inactive | 
COc1ccccc1C1CN(Cc2ccccc2O)Cc2ccccc2O1 (centres undefined) | inactive | 
Cc1cc(C)cc(CN2CCc3nnc(C(NS(C)(=O)=O)C(C)C)n3CC2)c1 (centres undefined) | inactive | 
CC(=O)N1CCC2(CCCN(Cc3ccc(C#N)cc3)C2)CC1 | inactive | 
COc1ccc(CN(C)CCn2cc(C(=O)N3CCSCC3)nn2)cc1C | inactive | 
Cc1cnc(CNc2nc(-c3cccnc3)nc3ccccc23)cn1 | inactive | 
O=C(O)C[C@@H]1NC(=O)[C@H](Cc2ccccc2)NC1=O | inactive | 
O=C(Oc1cc(OC(=O)c2ccccc2)c2c(c1)OC(c1ccc(OC(=O)c3ccccc3)c(OC(=O)c3ccccc3)c1)[C@@H](OC(=O)c1ccccc1)C2)c1ccccc1 (some centres undefined) | inactive | 
CC(C)C1=CC2=CC[C@H]3[C@](C)(C(=O)O)CCC[C@]3(C)C2CC1 (some centres undefined) | inactive | 
CNc1ncnc2ccc(-c3cccc(NS(C)(=O)=O)c3)cc12 | inactive | 
Cc1ccc2c(C)nc(N3CCCC(C(=O)NC(C)(C)CO)C3)nc2c1 (centres undefined) | inactive | 
O=S(O)CNc1ccc(S(=O)(=O)c2ccc(NCS(=O)O)cc2)cc1 | inactive | 
Cn1cc(-c2nc3cnc(N4CCNCC4)nc3n(CCC#N)c2=O)c2ccccc21 | inactive | 
c1cncc(-c2nc(N3CCNCC3)c3ccccc3n2)c1 | inactive | 
CCn1ccnc1C[C@@H]1COc2ccccc2O1 | 20 µM (active) | 
Cc1cccc(CNc2cc(-c3ccccc3Cl)ncn2)c1 | inactive | 
COCCn1c(=O)c(-c2cc(F)cc(F)c2)nc2cnc(N3CCNCC3)nc21 | inactive | 
CN(C)CCc1c[nH]c2ccc(Cn3cncn3)cc12 | inactive | 
COCCNc1ncnc2ccc(-c3ccccc3CN(C)C)cc12 | inactive | 
COc1ccc(CN2CCC3(CCC(CNC(=O)c4ccco4)O3)CC2)cc1OC (centres undefined) | inactive | 
COc1cccc(CN2CCC3(CC2)c2ccccc2[C@@H](NC(=O)c2ccccc2OC)[C@@H]3O)c1 | inactive | 
O=S(=O)(c1ccccc1)N1CCC2(CC1)CN(Cc1nccs1)C2 | inactive | 
O=C1C(c2ccccn2)=[N+]([O-])c2ccccc21 | inactive | 

SMILES | Potency | activity, negative = inhibition
Cc1c(O)cc(O)c2c(=O)c(-c3ccc(O)cc3)coc12 | inactive | 
C=C(C)C1CC=C(CO)CC1 (centres undefined) | inactive | 
COC(=O)C1CCCCN1Cc1ccc2c(c1)CN(Cc1cc(OC)c3c(c1)OCO3)CCO2 (centres undefined) | inactive | 
CCC(C)[C@H]1COCCS(=O)(=O)N1Cc1ccc(C)cc1 (some centres undefined) | 79.4 µM (active) | 
O=C(c1cccc(F)c1)N1CCC2(CCCN(Cc3ccncc3)C2)CC1 | inactive | 
COCCn1c(=O)c(-c2ccc(OC)cc2)nc2cnc(Oc3cccc(Cl)c3)nc21 | inactive | 
CO/N=C(\C(=O)N[C@@H]1C(=O)N2C(C(=O)O)=CCS[C@H]12)c1csc(N)n1 | inactive | 
O=C(Nc1cccc(F)c1)N1CCC2(CC1)CCN(S(=O)(=O)c1ccccc1)CC2 | inactive | 
C[C@@H]1O[C@@H](OC[C@H]2O[C@@H](Oc3c(-c4cccc(O)c4O)oc4cc(O)cc(O)c4c3=O)[C@H](O)[C@@H](O)[C@@H]2O)[C@H](O)[C@H](O)[C@H]1O | inactive | 
CC(C)c1ccc2c(c1)c(SC(C)(C)C)c(CC(C)(C)C(=O)O)n2Cc1ccc(Cl)cc1 | inactive and 50.1 µM (active) | 
O=C1CCN(Cc2ccc(-c3ccccc3)cc2)CCN1Cc1ccccn1 | inactive | 
CN(C)c1ncc2nc(-c3ccc(F)cc3)c(=O)n(Cc3ccc(F)cc3)c2n1 | inactive | 
NNc1nnc(NN)c2ccccc12 | inactive | 
CC1OC(OCC2OC(Oc3c(-c4ccc(O)c(O)c4)oc4cc(O)cc(O)c4c3=O)C(O)C(O)C2O)[C@@H](O)C(O)C1O (some centres undefined) | inactive | 
CS(=O)(=O)N1CCC2(CC1)CN(Cc1cc(C(F)(F)F)cc(C(F)(F)F)c1)C2 | inactive | 
COC1C[C@@H](O[C@@H]2C(C)C(=O)OC(C)C(C)C(O)C(C)C(=O)[C@@]3(CO3)CC(C)C(OC3OC(C)CC(N(C)C)C3O)C2C)OC(C)[C@@H]1O (some centres undefined) | inactive | 
CCCCC/C=C\C/C=C\CCCCCCCCCC(=O)O |  | -26.6% [at 11.4 µM] (inactive)
Cc1noc(C)c1-c1cc(NCc2cccnc2)ncn1 | inactive | 
CC(C)N1C[C@@H](NCc2ccccc2O)C[C@H]1C(=O)N1CCN(c2cccc(C(F)(F)F)c2)CC1 | inactive | 
NCCC[C@H](N)CC(=O)N[C@H]1CNC(=O)[C@H]([C@H]2C[C@H](O)NC(N)=N2)NC(=O)/C(=C/NC(N)=O)NC(=O)[C@H](CO)NC(=O)[C@H](CO)NC1=O (β3hOrn-[Dap]SS[ΔAla(Z-3-ureido)][X12]; lactam 1-C) | inactive | 
COc1cc(=O)n2c(c1C(=O)NCc1ccco1)CCN(Cc1ccccc1)CC2 | inactive | 
CC(C)NC(=O)N1CC[C@@]2(CCCN(C(=O)c3ccco3)C2)C1 | inactive | 
O=C(c1ccco1)N1CCC2(CC1)CCN(c1ncccn1)CC2 | inactive | 
O=C(O)CCCc1ccccc1 | inactive | 
O=c1c(-c2ccc(F)cc2)nc2cnc(N3CCNCC3)nc2n1Cc1cccs1 | inactive | 

SMILES | Potency | activity, negative = inhibition
CCOC(=O)N1CCC(N2CCOc3ccc(CN4CCC(O)(c5cccnc5)CC4)cc3C2)CC1 | 79.4 µM (active) | 
COCCNc1cc(-c2c(C)noc2C)ncn1 | inactive | 
C[N+](C)(C)CCCCCNCC12CC3CC(CC(C3)C1)C2 | inactive | 
CC(C)=CC1C(C(=O)O)C1(C)C (centres undefined) | inactive | 
O=C(c1csnn1)N1CCC[C@@]2(CCN(Cc3nccs3)C2)C1 | inactive | 
CC1(C)S[C@@H]2[C@H](NC(=O)COc3ccccc3)C(=O)N2C1C(=O)OCc1ccccc1 (some centres undefined) | inactive | 
CN(C)c1ccc(-c2nc(NCCN3CCOCC3)c3ccccc3n2)cc1 | inactive | 
COCCN1CCN(C(=O)c2sc3ncnc(NCC4CCCO4)c3c2C)CC1 (centres undefined) | inactive | 
COCCn1c(=O)c(CCc2ccccc2)nc2cnc(N3CCNCC3)nc21 | inactive | 
O=c1ccn([C@@H]2O[C@H](COP(=O)(O)OP(=O)(O)OP(=O)(O)O)[C@@H](O)[C@H]2O)c(=O)[nH]1 | inactive | 
COc1ccc(F)c(CN2CCC3(CCC(CNC(=O)c4ccn(C)n4)O3)CC2)c1 (centres undefined) | inactive | 
COc1ccc(-n2c(CNC(=O)c3cc(C(F)(F)F)ccc3Cl)nnc2SC)cc1 | inactive | 
C/C=C(\C)C(=O)O[C@H]1CC(C)=C2C(=O)C=C(C)C2[C@@H]2OC(=O)[C@@](C)(OC(=O)C=C(C)C)C21 (some centres undefined) | inactive | 
COc1cccc(Cn2c(=O)c(-c3ccccc3)nc3cnc(OC)nc32)c1 | inactive | 
COc1ccc2c(c1)CCc1cnc(-n3ncc(C(=O)NCCN4CCOCC4)c3C)nc1-2 | inactive | 
CC(C)(C)c1ccc(C(=O)C[N+]2(C)CCCc3ccccc32)cc1 (centres undefined) | inactive | 
COc1ccccc1N1CCN(C[C@@H]2CN3C(=O)N(C)c4ccccc4C3=N2)CC1 | inactive | 
CCCC1C(=O)N2C(N(C)C)=Nc3ccc(C)cc3N2C1=O (centres undefined) | inactive | 
COc1ccc(C(=O)N2CCC[C@@]3(CCN(C(=O)NC(C)C)C3)C2)cc1 | inactive | 
CCC(C)[C@@H](N)C(=O)O (some centres undefined) | inactive | 
O=c1c(CCc2ccccc2)nc2cnc(N3CCNCC3)nc2n1Cc1cccs1 | inactive | 
Cc1ccc(-c2ncc(Cl)cc2-c2ccc(S(C)(=O)=O)cc2)cn1 | inactive | 
CC(C)[C@@H]1NC(=O)[C@H](Cc2ccccc2)NC(=O)[C@@H](CC(=O)O)NC(=O)CNC(=O)[C@H](CCCNC(=N)N)NC1=O | inactive | 
c1ccc(CN2CCN(Cc3ccc4c(c3)CN(Cc3c[nH]c5ccccc35)CCO4)CC2)nc1 | inactive | 
